# HDAC3 inh: inhibitors of human histone deacetylase 3. recombinant HDAC3, fluorogenic peptide/trypsin coupled, fluorescence. inhibition, % at 8.3 µM. actives 0.15% (n = 320,000). AID 2718; in the data active means inhibition above about 26%, passing the limit was not always enough
# GC-A act: GC-A (human) enzyme activation; actives 0.14% (n = 370,000); P16066; activation, % at 10 µM; AID 1671463; HEK293 GC-A cells, cGMP TR-FRET, EC30 ANP; 0% at EC30 ANP, 100% saturating ANP; in the data active means activation above about 40%
# Target sequence (P16066 whole entry, looked up): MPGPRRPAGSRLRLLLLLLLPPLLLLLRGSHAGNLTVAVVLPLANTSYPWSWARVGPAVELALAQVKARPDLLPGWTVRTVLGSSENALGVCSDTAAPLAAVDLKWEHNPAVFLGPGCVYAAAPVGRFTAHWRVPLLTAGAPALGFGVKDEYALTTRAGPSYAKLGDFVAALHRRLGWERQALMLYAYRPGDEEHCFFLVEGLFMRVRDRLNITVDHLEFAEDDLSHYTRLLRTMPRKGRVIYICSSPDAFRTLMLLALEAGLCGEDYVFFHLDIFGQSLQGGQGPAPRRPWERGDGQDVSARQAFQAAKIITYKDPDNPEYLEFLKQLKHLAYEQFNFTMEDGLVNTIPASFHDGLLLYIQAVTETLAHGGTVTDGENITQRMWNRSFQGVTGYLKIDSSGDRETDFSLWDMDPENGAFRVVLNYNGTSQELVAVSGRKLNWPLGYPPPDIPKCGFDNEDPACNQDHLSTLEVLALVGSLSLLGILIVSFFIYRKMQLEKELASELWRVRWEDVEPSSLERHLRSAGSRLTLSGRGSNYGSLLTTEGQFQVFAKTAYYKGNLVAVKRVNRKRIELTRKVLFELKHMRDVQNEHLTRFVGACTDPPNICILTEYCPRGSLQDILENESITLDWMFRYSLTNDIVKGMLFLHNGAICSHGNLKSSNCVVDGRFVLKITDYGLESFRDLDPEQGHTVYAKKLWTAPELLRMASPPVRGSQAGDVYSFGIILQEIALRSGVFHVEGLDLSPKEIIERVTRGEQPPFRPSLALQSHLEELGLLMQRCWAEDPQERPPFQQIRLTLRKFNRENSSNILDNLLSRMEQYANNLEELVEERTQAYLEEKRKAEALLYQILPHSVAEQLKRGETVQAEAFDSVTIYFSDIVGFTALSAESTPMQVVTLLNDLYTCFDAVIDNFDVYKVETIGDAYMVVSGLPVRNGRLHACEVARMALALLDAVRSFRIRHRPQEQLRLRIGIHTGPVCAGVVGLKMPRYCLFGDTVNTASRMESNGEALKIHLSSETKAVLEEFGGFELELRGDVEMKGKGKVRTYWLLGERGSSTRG
# GC-B act: GC-B (human) receptor activation | P20594 | HEK293-GC-B cells, CNP EC30, cGMP TR-FRET; 0% at EC30 CNP, 100% saturating CNP | activation, % at 10 µM | actives 0.11% (n = 370,000);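 active means activation at 10 µM reaching about 35% in either raw or pattern-adjusted values, limit read from the data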
# ALR inh: blocks human ALR sulfhydryl oxidase activity | P55789 | purified ALR, DTT oxidation, H2O2 HRP-luminol luminescence | inhibition, % (no concentration beside the values) | actives 3.8% (n = 290,000);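 active means mean replicate inhibition above about 79%, with every replicate also reaching it, limit read from the data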
# * hit, by the source's call; ? = inconclusive; · = no result shown. The full list was thinned out, with hits kept by preference.
SMILES,HDAC3 inh,GC-A act,GC-B act,ALR inh
Cc1cc(C)c(C(=O)Nc2ccc(Br)c(C(F)(F)F)c2)c(C)c1,1,-2,-8,1
CN(C)CC1CCC/C(=C\c2ccc(OC(=O)c3ccc(Cl)cc3)cc2)C1=O (stereo not given),·,40*,4,·
CCOc1cc(/C=C2\SC(=S)N(NC(=O)c3cccnc3)C2=O)ccc1O,14,-1,-2,99*
COc1ccccc1C(=O)NC(=S)Nc1ccc(NC(=O)c2ccco2)cc1,-8,-5,-4,-7
O=C(CCn1cccn1)N1CCCC(N2CCN(c3cccc(Cl)c3)CC2)C1 (stereo not given),-4,5,1,93*
CCOc1cc(/C=N/Nc2cccc(C(=O)O)c2)ccc1OC(=O)c1ccccc1,·,-2,1,·
COc1cc(/C=N/NC(=O)c2nnn(-c3nonc3N)c2C(C)C)ccc1O,10,1,1,99*
CCOc1ccc(-c2cc(C(=O)NN)[nH]n2)cc1,-4,-4,0,99*
CC(=O)c1ccc(Sc2nnc(C)s2)c([N+](=O)[O-])c1,·,-2,2,8
O=C(Cn1nnc(-c2cccs2)n1)Nc1ccccc1C(F)(F)F,-7,·,·,-12
CC(NC(=O)CN1CCN(c2ccc(Cl)cc2)CC1)c1ccccc1 (stereo not given),-7,-3,0,·
O=C1CCCc2c1sc1nc3n(c(=O)c21)CCCCC3,7,1,-5,-3
CCc1nnc(NC(=O)CSc2ncnc3c2oc2ccccc23)s1,1,14,-3,14
Cc1cccnc1Nc1nc(-c2ccccn2)cs1,-6,14,-3,5
COc1ccc(N=Cc2nc(-c3ccco3)oc2O)cc1,8,-3,-9,92*
Cc1ccccc1CSCCNC(=O)CSCc1ccc([N+](=O)[O-])cc1,7,-5,-2,99*
Nc1ncc(Br)cc1S(=O)(=O)NCCC(=O)N1CCN(c2ccccn2)CC1,9,2,-10,2
Cc1nc(SCc2cccc(F)c2)[nH]c(=O)c1C#N,4,2,-3,84*
COc1ccccc1N=c1oc2cc(O)ccc2cc1C(N)=O,-81,8,4,·
C[C@H]1COc2cc(N3CCCCC3)ccc2S(=O)(=O)N1,·,1,-2,·
COc1cccc(C2NC(c3cccc(OC)c3O)C(C)C(=O)C2C)c1O (stereo not given),-4,-1,5,87*
CCOc1cc(/C=N/NC(=O)c2c(-c3ccccc3)noc2C)ccc1O,4,-2,-7,96*
NC(=O)c1ccc(-n2nnnc2SCC(=O)c2ccc(O)c(O)c2)cc1,-2,-7,3,96*
Nc1[nH]c(=O)ncc1-c1ccc([N+](=O)[O-])cc1,·,9,12,·
O=C(Nc1ccccc1N1CCCC1)c1cccnc1Cl,-8,-3,-10,50
SMILES,HDAC3 inh,GC-A act,GC-B act,ALR inh
CC1CCCC(C)N1c1ccc(S(=O)(=O)N2CCOCC2)cc1Cl (stereo not given),-9,-1,1,-1
C=CCn1c(-c2ccc(OC)cc2)nc2ccccc21,-1,6,5,7
CC(=O)N/N=C/c1cc(C)n(-c2ccc(Br)cc2)c1C,1,-8,-4,98*
Cc1ccc(OCc2n[nH]c(=S)n2Cc2ccccc2)cc1,-11,-1,0,·
COc1ccc(-c2nc(CS(=O)(=O)CC(=O)NCc3cccc(F)c3)c(C)o2)cc1,3,-12,-7,97*
O=c1ccn(Cc2ccccc2)c2ccccc12,6,5,7,·
Cc1ccc2nc(-c3cccc(Br)c3)c(Cc3ccccn3)n2c1,·,-1,-5,·
CCC(C)c1c(O)nc(SCC(=O)Nc2ccccc2)[nH]c1=O (stereo not given),0,-5,-7,99*
C/C(=N/Nc1ccnc2cc(Cl)ccc12)c1ccc(N)cc1,?,0,-13,98*
CCOC(=O)c1sc(-c2ccc(Cl)cc2Cl)nc1O,4,11,-2,97*
Cc1ccc2c(c1)c1c(n2CC(O)CN2CCC(C)CC2)CCCC1 (stereo not given),3,-14,-5,93*
CCOc1ccc2c(c1)nc(SCC(=O)c1cccs1)n2C,1,-4,-5,97*
CCOC(=O)[C@]12CCC=C1N(Cc1ccccc1)C(=O)[C@H](CC(=O)NCCC(C)C)C2,·,-3,9,·
COC(=O)c1ccc(CSc2ncnc3c2nnn3-c2ccc(F)cc2)o1,-2,5,8,99*
Cc1cc(=O)oc2cc(OCCSCCN3CCCCC3)ccc12,-3,-6,0,99*
COc1ccc(C)cc1NC(=O)c1cc2c(s1)CCC2,4,-3,-5,94*
Cc1[nH]nc(Nc2ccc(O)cc2)c1[N+](=O)[O-],0,-2,0,99*
COC(=O)c1ccc(NC2c3ncccc3C(=O)N2Cc2cccs2)cc1 (stereo not given),7,1,3,-15
CCOc1cc(N2CCOCC2)c(OCC)cc1NC(=O)COC(=O)c1ccc([N+](=O)[O-])o1,·,37,37*,·
COc1cc(/C=c2\sc3n(c2=O)CCCN=3)ccc1O,1,-7,-3,99*
CC(C)CC(O)(CC(C)C)C(=O)NNc1ccccc1,6,0,-5,99*
CCN(CC)C(=O)CSc1ncnc2c1nnn2-c1ccc(F)cc1,-2,2,-10,-1
O=C(NCCc1c[nH]c2ccccc12)OCc1cn(Cc2cccc(C(F)(F)F)c2)nn1,·,-2,-6,·
CNC(=O)c1c(NC(=O)c2cccc(N3C(=O)CCC3=O)c2)sc2c1CCCC2,-7,15,11,-5
CC(=O)Nc1ccc(S(=O)(=O)NNC(=O)COc2ccc(C(C)(C)C)cc2)cc1,2,-3,4,97*
SMILES,HDAC3 inh,GC-A act,GC-B act,ALR inh
CCOC(=O)c1c(C)n(CCNC(C)=O)c2ccc(O)cc12,-11,-1,4,-28
CN(Cc1ccccc1)C(=O)[C@@H]1CCCN1C(=O)[C@@H]1CCCN1C(=O)c1cccc(Cl)c1,·,3,0,·
O=C(Nc1ccc(F)cc1)c1ccccc1NS(=O)(=O)N1CCCC1,-8,1,1,-8
Cc1cc(C(=O)NC2CCCCCC2)c2ccccc2n1,-5,-2,5,2
CCOc1cc2[nH]c(=S)n(CCC(=O)NC3CCCCC3)c(=O)c2cc1OCC,·,-2,1,·
CN(C)c1ccc(/C=C(/C(=O)c2ccc(Cl)cc2Cl)n2cncn2)cc1,·,-1,6,·
Nc1ccccc1Sc1nc2ccccc2[nH]1,-1,1,2,12
C[C@@H](NC(=O)c1[nH]cnc1C(=O)Nc1ccccc1F)c1ccccc1,·,5,-1,·
CC(OC(=O)Cc1c[nH]c2ccccc12)C(=O)Nc1ccc(S(N)(=O)=O)cc1 (stereo not given),21,-2,2,6
COc1ccccc1N1CCN(C(=O)c2cc(=O)c3ccc(C)cc3o2)CC1,-2,-2,-2,99*
